Assay results taken from PubChem BioAssay (NCI).
This is part of a sample that, as a whole, favours compounds with a hit. Of some 83,000 tested, about 20% had one in any assay.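 The endpoint reported here, percent growth, reads 100 for growth as untreated, 0 for no net growth and -100 for all cells dead.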 Values without a mark were called inactive. Active and inactive are the calls of the source. The calls were made as follows: active = growth percent below 10; inactive = the rest.

Key:
Test in all cases: NCI-60 one-dose screen, 48 h (100 = growth as untreated, 0 = no growth, -100 = all killed)
Settings in all cases: 10 µM unless noted
SK-MEL-2 melanoma = tested on: SK-MEL-2 melanoma
EKVX NSCLC = tested on: EKVX NSCLC
SN12C renal = tested on: SN12C renal
UO-31 renal = tested on: UO-31 renal
TK-10 renal = tested on: TK-10 renal
ACHN renal = tested on: ACHN renal
A498 renal = tested on: A498 renal
CCRF-CEM leukemia = tested on: CCRF-CEM leukemia
MOLT-4 leukemia = tested on: MOLT-4 leukemia
SR leukemia = tested on: SR leukemia
RPMI-8226 leukemia = tested on: RPMI-8226 leukemia
OVCAR-8 ovarian = tested on: OVCAR-8 ovarian
OVCAR-5 ovarian = tested on: OVCAR-5 ovarian
OVCAR-4 ovarian = tested on: OVCAR-4 ovarian
SK-OV-3 ovarian = tested on: SK-OV-3 ovarian
IGROV1 ovarian = tested on: IGROV1 ovarian
OVCAR-3 ovarian = tested on: OVCAR-3 ovarian
HS 578T breast = tested on: HS 578T breast
NCI/ADR-RES ovarian = tested on: NCI/ADR-RES ovarian
T-47D breast = tested on: T-47D breast

Row | Structure (SMILES) | growth (SK-MEL-2 melanoma) | growth (EKVX NSCLC) | growth (SN12C renal) | growth (UO-31 renal) | growth (TK-10 renal) | growth (ACHN renal) | growth (A498 renal) | growth (CCRF-CEM leukemia) | growth (MOLT-4 leukemia) | growth (SR leukemia) | growth (RPMI-8226 leukemia) | growth (OVCAR-8 ovarian) | growth (OVCAR-5 ovarian) [%] | growth (OVCAR-4 ovarian) | growth (SK-OV-3 ovarian) | growth (IGROV1 ovarian) | growth (OVCAR-3 ovarian) | growth (HS 578T breast) | growth (NCI/ADR-RES ovarian) | growth (T-47D breast)
1 | Cc1nc2sc(C(=O)Nc3cccc4ccccc34)c(N)c2cc1C(C)O (stereo not given) | 36.5% | 36.7% | 36% | 48.6% | 75.2% | 42.8% | 24.2% | 9.13% (active) | 13.3% | 12.3% | 18% | 16.2% | 40.7 | 55.5% | 32.1% | 31.7% | 3.11% (active) | 32.3% | -1.67% (active) | 49.4%
2 | COc1cc(/C=C/CO)cc(OC)c1O[C@@H]1O[C@H](CO)[C@@H](O)[C@H](O)[C@H]1O | 108% | 95% | 96.8% | 97.1% | 98.7% | 109% | 77.2% | 96.2% | 94.8% | 95.2% | 99.3% | 98.8% | 92.4 | 100% | 100% | 104% | 108% | 96.4% | 106% | 93.1%
3 | COc1ccc2c(c1)Oc1nc(N)c(C#N)c(N)c1C2Sc1ccc(O)cc1 (stereo not given) | 87.5% | 77.7% | 89.4% | 68.3% | 98.5% | 94.2% | 91.4% | 16.5% | 34.7% | 13.7% | 53.4% | 102% | 118 | 88.8% | 104% | 62% | 79.7% | 109% | 106% | 50.7%
4 | O=C(O)c1cn(C2CC2)c2cc(N3CCN(Cc4nnc(Nc5ccccc5)o4)CC3)c(F)cc2c1=O | 101% | 103% | 109% | 92.5% | 112% | 103% | 92.2% | 92% | 98.5% | 97.7% | 106% | 108% | 94 | 101% | 108% | 95.9% | 101% | 98% | 107% | 85.4%
5 | CO[C@@]12C=C[C@@]34CCC(=O)N3c3ccccc3[C@@H](O1)C4C2 | 101% | 98.8% | 95.5% | 81.4% | 95.1% | 98.6% | 109% | 90.1% | 95.9% | 96.9% | 94.6% | 97.7% | 101 | 109% | 107% | 99.1% | 108% | 95.3% | 97.7% | 96.2%
6 | NC(=O)CN1C(=O)c2ccccc2C1=O | 108% | 104% | 97.7% | 90.4% | 103% | 105% | 92% | 96.6% | 99.1% | 87.8% | 105% | 103% | 102 | 110% | 106% | 105% | 106% | 104% | 102% | 89.9%
7 | C#C[C@@]1(O)[C@@H](CO)O[C@@H](n2ccc3c(N)ncnc32)[C@@H]1O | -8.72% (active) | -4.75% (active) | -12.3% (active) | -14.7% (active) | 3.25% (active) | 3.47% (active) | -53.2% (active) | 13.3% | -1.22% (active) | 12.1% | 4.21% (active) | -21.7% (active) | 25.6 | 0.622% (active) | -7.62% (active) | 4.28% (active) | 18.2% | 51.6% | -9.78% (active) | -34% (active)
8 | COc1cc(-c2csc(NC(=O)Nc3cc(Cl)cc(Cl)c3)n2)cc(OC)c1OC | 75.2% | 1.71% (active) | -84% (active) | -66% (active) | -68.9% (active) | -33% (active) | -25.9% (active) | 13.5% | 16.3% | -4.59% (active) | 13.7% | 9.3% (active) | 39.1 | -81.4% (active) | 14.9% | -59.4% (active) | -85.9% (active) | -18.2% (active) | 5.24% (active) | -41.5% (active)
